Counter-ions that a name gives are not always drawn.
The compounds below were run against IKZF1 (dCK*-IKZF1 fusion in HEK293FT) (UniProt Q13422) (assay: inhibition of IKZF1 HTRF signal (DMSO = 0%, pomalidomide 10 uM = 100%); higher = lower IKZF1 protein level). Conditions: compound concentration: 5 uM, overnight (~20 h).
IKZF1 (dCK*-IKZF1 fusion in HEK293FT), sequence (Q13422 whole entry, looked up, the tested form may be a part): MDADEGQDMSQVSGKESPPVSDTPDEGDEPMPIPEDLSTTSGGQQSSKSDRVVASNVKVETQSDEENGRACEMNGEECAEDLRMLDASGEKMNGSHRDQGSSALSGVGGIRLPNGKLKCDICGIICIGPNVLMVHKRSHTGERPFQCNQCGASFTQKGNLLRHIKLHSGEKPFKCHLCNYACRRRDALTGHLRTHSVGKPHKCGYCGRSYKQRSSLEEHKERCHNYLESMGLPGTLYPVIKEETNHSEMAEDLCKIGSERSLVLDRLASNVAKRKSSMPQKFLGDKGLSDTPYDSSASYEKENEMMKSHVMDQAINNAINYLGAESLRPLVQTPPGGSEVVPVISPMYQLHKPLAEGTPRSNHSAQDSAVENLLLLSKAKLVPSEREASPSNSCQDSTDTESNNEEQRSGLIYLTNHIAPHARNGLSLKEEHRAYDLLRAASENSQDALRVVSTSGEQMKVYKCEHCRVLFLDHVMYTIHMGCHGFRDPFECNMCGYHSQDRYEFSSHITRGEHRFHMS
Summary of the method: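 After overnight treatment at 37 °C with 5 μM compound in single wells, HEK293FT cells (2000/well, 384-well) stably expressing an IKZF1 fusion were lysed for 30 min at room temperature. A commercial HTRF total-IKZF1 antibody kit was incubated with the lysate overnight, and the time-resolved FRET ratio at 665/620 nm was corrected for background. Data are given as percent inhibition of IKZF1 signal relative, on each plate, to vehicle and a reference degrader, set at 0% and 100% respectively.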
In the case of `COc1cc(/C=C2\CCC/C(=C\c3ccc(O)c(OC)c3)C2=O)ccc1O` [cyclovalone], the “inhibition of IKZF1 HTRF signal” value is reported as -30.9%.
`CCC(=O)N1CCN(c2ccc(-n3c(=O)ccc4cnc5ccc(-c6cnc7ccccc7c6)cc5c43)cc2C(F)(F)F)CC1` [Torin 1] was tested, and the “inhibition of IKZF1 HTRF signal” value was 35.7%.
For `O=[N+]([O-])c1ccc2nc(COCc3nc4ccc([N+](=O)[O-])cc4[nH]3)[nH]c2c1`, the “inhibition of IKZF1 HTRF signal” value was -34.1%.
For `Cc1cccc(C)c1NC(=O)CN1CCN(CCCC(c2ccc(F)cc2)c2ccc(F)cc2)CC1` [lidoflazine], the “inhibition of IKZF1 HTRF signal” value was -30.1%.
In the case of `O=S(=O)(O)CCSSCCS(=O)(=O)O`, the “inhibition of IKZF1 HTRF signal” value is reported as -1.7%.
In the case of `Cc1nc(Nc2ncc(C(=O)Nc3c(C)cccc3Cl)s2)cc(N2CCN(CCO)CC2)n1` [Dasatinib], the “inhibition of IKZF1 HTRF signal” value is reported as -54.9%.
In the case of `COC(=O)Nc1ccc(-c2nc(N3CCOCC3)c3cnn(C4CCN(C(=O)OC)CC4)c3n2)cc1`, the “inhibition of IKZF1 HTRF signal” value is reported as 8.25%.
With `COc1cc(NS(=O)(=O)c2ccc(N)cc2)ncn1` the “inhibition of IKZF1 HTRF signal” value was -31.4%.
In the case of `Clc1ccc(C(Cn2ccnc2)OCc2c(Cl)cccc2Cl)c(Cl)c1` (stereo not drawn) [Isoconazole nitrate (Travogen)], the “inhibition of IKZF1 HTRF signal” value is reported as -10.4%.
In the case of `C=C1C(=O)O[C@H]2[C@H]1CC/C(C)=C\CC[C@@]1(C)O[C@@H]21` [Parthenolide ((-)-Parthenolide)], the “inhibition of IKZF1 HTRF signal” value is reported as -18.3%.
For `N=c1ccn2c(n1)O[C@H]1[C@H](O)[C@@H](CO)O[C@H]12` [Cyclocytidine HCl], the “inhibition of IKZF1 HTRF signal” value was -19.3%.
`CCCCOc1ccc(-c2cncc(C(=O)NCc3cccnc3N3CCOCC3)c2)cc1Cl` was tested, and the “inhibition of IKZF1 HTRF signal” value was -19.5%.
With `CC(C)(C)c1ccc(/C=C/C(=O)Nc2ccc3c(c2)OCCO3)cc1` the “inhibition of IKZF1 HTRF signal” value was -32%.
With `C1CCC(C(CC2CCCCN2)C2CCCCC2)CC1` (stereo not drawn) the “inhibition of IKZF1 HTRF signal” value was 11.6%.
For `CC[C@H](CO)Nc1nc(Nc2cccc(-c3ccccn3)c2)c2ncn(C(C)C)c2n1`, the “inhibition of IKZF1 HTRF signal” value was -29.5%.
For `COc1cc(N2CCN(CCOCCOCCNC(=O)CNc3cccc4c3C(=O)N(C3CCC(=O)NC3=O)C4=O)CC2)ccc1Nc1ncc(Cl)c(Nc2ccccc2S(=O)(=O)C(C)C)n1` (stereo not drawn), the “inhibition of IKZF1 HTRF signal” value was 34.1%.
With `CN(C)C(=O)C(CCN1CCC(O)(c2ccc(Cl)cc2)CC1)(c1ccccc1)c1ccccc1` the “inhibition of IKZF1 HTRF signal” value was -14.4%.
In the case of `CSCC[C@H](N)C(=O)O` [L-methionine], the “inhibition of IKZF1 HTRF signal” value is reported as -9.26%.
For `CCN(c1ccccc1)c1cc(NC)[n+](C)c(C)n1`, the “inhibition of IKZF1 HTRF signal” value was 26.3%.
With `CCCCCCCC/C=C\CCCCCCCC(=O)NCCO` [oleoylethanolamide] the “inhibition of IKZF1 HTRF signal” value was -34.1%.
In the case of `Cc1noc(C)c1-c1ccc(-c2cc(C(N)=O)c(NC(N)=O)s2)c(O[C@H]2CCNC2)c1`, the “inhibition of IKZF1 HTRF signal” value is reported as -26%.
In the case of `CC(C)(C)C1=CC=C(CN(C)[C@H](C(N[C@H]([C@](NC(C)(C)C)=O)CC2=CC=C(OCC3=CC=CC=C3)C=C2)=O)CC(C)C)C=C1`, the “inhibition of IKZF1 HTRF signal” value is reported as -24.5%.
With `O=C(Nc1cc(C(F)(F)F)cc(C(F)(F)F)c1)Nc1c(Br)cc(Br)cc1-c1nnn[nH]1` the “inhibition of IKZF1 HTRF signal” value was -17%.
In the case of `c1ccc(C2(c3ccccc3)CC2=C2NCCN2)cc1` [cibenzoline], the “inhibition of IKZF1 HTRF signal” value is reported as -50%.
With `Nc1ccc(S(=O)(=O)Nc2ncccn2)cc1` the “inhibition of IKZF1 HTRF signal” value was -27.2%.
In the case of `COc1cc(NS(=O)(=O)c2ccc(N)cc2)nc(OC)n1`, the “inhibition of IKZF1 HTRF signal” value is reported as -24.5%.
`CCNC(=O)Nc1ccc(-c2nc3c(c(N4CCOC[C@@H]4C)n2)CCN(C2COC2)C3)cc1` was tested, and the “inhibition of IKZF1 HTRF signal” value was 68.5%.
With `O=C(OC)C1=C(C)NC(C)=C([N+]([O-])=O)[C@H]1[C@]2=CC=CC=C2C(F)(F)F` the “inhibition of IKZF1 HTRF signal” value was -26.8%.
`CO[C@H]1O[C@@H]2O[C@@]3(C)CC[C@H]4[C@H](C)CC[C@@H]([C@H]1C)[C@@]24OO3` [Artemether] was tested, and the “inhibition of IKZF1 HTRF signal” value was -2.04%.
For `CN(C)CC/C=C1\c2ccccc2CSc2ccccc21` [dosulepin], the “inhibition of IKZF1 HTRF signal” value was -26.3%.
With `COCCN(C(=O)c1cc(OC)c(OC)c(OC)c1)c1nc(-c2ccccc2)cs1` [eact] the “inhibition of IKZF1 HTRF signal” value was -41.3%.
In the case of `CN(C)CCCN1c2ccccc2Sc2ccc(Cl)cc21`, the “inhibition of IKZF1 HTRF signal” value is reported as -47.9%.
In the case of `COc1ncnc(NS(=O)(=O)c2ccc(N)cc2)c1OC`, the “inhibition of IKZF1 HTRF signal” value is reported as -56.1%.
In the case of `COC(=O)Nc1nc2ccc(S(=O)c3ccccc3)cc2[nH]1` (stereo not drawn), the “inhibition of IKZF1 HTRF signal” value is reported as 5.34%.
In the case of `CN(C)c1ccc2c(c1)Sc1cc(N(C)C)ccc1N2.CS(=O)(=O)O` [Leucomethylene blue (Mesylate)], the “inhibition of IKZF1 HTRF signal” value is reported as -24.1%.
For `O=C1CN(/N=C/c2ccc(-c3ccc([N+](=O)[O-])cc3)o2)C(=O)N1` [dantrolene], the “inhibition of IKZF1 HTRF signal” value was 27.9%.
`CC(CNC1CCCCC1)OC(=O)c1ccccc1` (stereo not drawn) [hexylcaine] was tested, and the “inhibition of IKZF1 HTRF signal” value was -36.3%.
With `CCCCCCC[N+](CC)(CC)CCCCc1ccc(Cl)cc1` [clofilium] the “inhibition of IKZF1 HTRF signal” value was -21.8%.
